Test results: the supplement of paper PMC6555819

Key:
Test in all cases: PBM binding z-score (relative to random genomic background probes); higher = stronger binding; sequences stand for … in GC…GCGATTGACAGCGTAGAATGAAGG
[1] = tested on: FXR:RXRa (NR concentration 270 nM, RXRa partner concentration 90 nM)
Outline: (§1)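 Random background probes are the reference for binding z-scores. These scores derive from regression-normalized fluorescence on custom Agilent 4×180K protein-binding microarrays incubated 1 h with ligand-free nuclear receptor dimers. Binding was detected with antibodies against each partner (one per run).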

[2] = tested on: LXRa:RXRa (NR concentration 270 nM, RXRa partner concentration 90 nM)
Outline: as §1

[3] = tested on: LXRa homodimer (NR concentration 270 nM)
Outline: as §1

[4] = tested on: LXRb:RXRa (NR concentration 270 nM, RXRa partner concentration 90 nM)
Outline: as §1

[5] = tested on: LXRb homodimer (NR concentration 270 nM)
Outline: as §1

[6] = tested on: PPARa:RXRa (NR concentration 270 nM, RXRa partner concentration 90 nM)
Outline: as §1

[7] = tested on: PPARg:RXRa (NR concentration 180 nM, RXRa partner concentration 90 nM)
Outline: as §1

[8] = tested on: PPARg:RXRa 270nM:90nM, anti-RXR (NR concentration 270 nM, RXRa partner concentration 90 nM)
Outline: as §1

[9] = tested on: PPARg:RXRa 30nM:10nM, anti-RXR (NR concentration 30 nM, RXRa partner concentration 10 nM)
Outline: as §1

[10] = tested on: PPARg:RXRa 90nM:30nM, anti-RXR (NR concentration 90 nM, RXRa partner concentration 30 nM)
Outline: as §1

[11] = tested on: PPARg:RXRa DBDmut IVT, anti-RXR (DBD mutation: RXRa K156A/R161A, NR concentration 270 nM, RXRa partner concentration 90 nM)
Outline: as §1

[12] = tested on: PPARg:RXRa IVT, anti-PPARg (NR concentration 270 nM, RXRa partner concentration 90 nM)
Outline: as §1

[13] = tested on: PPARg DBDmut:RXRa IVT, anti-PPARg (DBD mutation: PPARg1 K132A/R137A, NR concentration 270 nM, RXRa partner concentration 90 nM)
Outline: as §1

[14] = tested on: PPARg DBDmut IVT, anti-PPARg (DBD mutation: PPARg1 K132A/R137A, NR concentration 270 nM)
Outline: as §1

[15] = tested on: PPARg homodimer (NR concentration 180 nM)
Outline: as §1

[16] = tested on: PXR:RXRa (NR concentration 270 nM, RXRa partner concentration 90 nM)
Outline: as §1

[17] = tested on: PXR homodimer (NR concentration 270 nM)
Outline: as §1

[18] = tested on: RARa:RXR (NR concentration 270 nM, RXRa partner concentration 90 nM)
Outline: as §1

[19] = tested on: RARa homodimer (NR concentration 270 nM)
Outline: as §1

[20] = tested on: RARb:RXRa (NR concentration 270 nM, RXRa partner concentration 90 nM)
Outline: as §1

Row | Sequence | PBM binding z-score [1] | PBM binding z-score [2] | PBM binding z-score [3] | PBM binding z-score [4] | PBM binding z-score [5] | PBM binding z-score [6] | PBM binding z-score [7] | PBM binding z-score [8] | PBM binding z-score [9] | PBM binding z-score [10] | PBM binding z-score [11] | PBM binding z-score [12] | PBM binding z-score [13] | PBM binding z-score [14] | PBM binding z-score [15] | PBM binding z-score [16] | PBM binding z-score [17] | PBM binding z-score [18] | PBM binding z-score [19] | PBM binding z-score [20]
1 | CAAACTAGGTCACCGGTAGGTCAAAGTCCGCATG | 5.71 | 4.92 | 3.87 | 4.52 | 0.66 | 5.98 | 9.32 | 7.44 | 5.74 | 7.12 | 8.32 | 9.19 | 3.98 | 4.14 | 4.51 | 4.51 | 0.526 | 5.43 | 1.6 | 4.95
2 | GCTAGTAGATCAAGGTTAAGAAAGACTAAGCTAA | 0.0668 | 0.637 | -0.651 | 0.372 | -0.999 | 1.46 | 1.22 | 2.22 | 0.524 | 1.57 | 1.22 | 0.943 | -0.176 | -0.411 | -0.263 | 0.229 | 0.0369 | 0.542 | 0.169 | 0.561
3 | CCGAGTAGGTTATGGGGCAATCAGGCAACGGTGA | 0.219 | 0.461 | 0.13 | 0.86 | -0.142 | 2.37 | 3.61 | 4.62 | 2.23 | 4.39 | 3.71 | 3.81 | -0.0155 | -0.785 | 0.948 | 0.118 | -0.0981 | 0.631 | 0.26 | 1.11
4 | CTCGAAAGGTCGTGCTAAGGTGAGTATACCAAAC | 5.5 | 4.12 | 0.337 | 3.46 | 0.12 | 5.03 | 3.4 | 4.54 | 1.67 | 3.46 | 0.626 | 2.19 | 0.542 | 0.415 | 2.51 | 3.71 | 0.449 | 5.09 | 0.258 | 4.05
5 | AGAATGAGGTTATCCGTAGATCAGGGAAGAAAGT | 2.59 | 2.06 | -0.212 | 1.57 | -0.253 | 3.44 | 1.63 | 2.05 | 0.418 | 1.32 | 3.68 | 2.42 | 0.156 | 1.03 | 0.547 | 1.17 | 0.231 | 1.76 | 0.02 | 1.66
6 | TCTTGTAGATCAATACAGGTTAAGAAAGTGCGCT | 0.747 | 2.01 | 0.393 | 1.23 | 0.0132 | 1.29 | 0.19 | 1.49 | 2.99 | 2.11 | 2.28 | 1.23 | 0.912 | 1.31 | 1.18 | 1.76 | 0.308 | 1.1 | 0.461 | 0.5
7 | CCAGACAAGTGAAAGGTAACTCAGTCTGGTACGC | -0.0838 | 0.254 | -0.234 | 0.206 | -0.315 | 1.07 | 1.42 | 2.61 | 0.692 | 1.77 | -0.0186 | 0.0117 | -0.187 | -0.255 | 0.888 | 0.0621 | -0.0763 | 0.166 | 0.124 | 0.247
8 | CAAACTAGGTCACAGAGGTCTAAGTCCGTGCGTA | 4.42 | 3.56 | 0.555 | 2.13 | 0.273 | 5.17 | 8.49 | 6.93 | 5.19 | 6.98 | 8.53 | 8.91 | 1.68 | 1.67 | 0.929 | 2.54 | 0.546 | 2.8 | 0.421 | 4.13
9 | ACTATTAGTTGACTTAGGGCAACCAATACGACGC | 0.265 | 0.363 | 0.224 | 0.227 | 0.496 | 0.111 | 0.997 | 0.305 | 0.385 | 0.219 | 0.203 | 0.66 | 0.926 | 0.817 | 0.6 | 0.385 | 0.557 | 0.714 | 0.139 | 0.985
10 | AGAATGAGGTTATACGTAGATCATGGAAGAAAGT | 2.28 | 2.35 | 0.00529 | 1.76 | 0.0323 | 3.28 | 2.34 | 2.58 | 1.01 | 1.79 | 3.69 | 2.6 | 1.46 | 0.947 | 1.21 | 1.25 | 0.482 | 1.77 | 0.298 | 1.53
11 | AGTCAAAGTTCAGGACGAGGTAACGCAAAGCACG | 3.93 | 3.88 | 1.08 | 2.03 | 0.0872 | 3.33 | 4.31 | 4.9 | 1.97 | 3.87 | -0.0629 | 1.75 | 0.41 | -0.132 | 1.73 | 2.72 | 1.03 | 2.78 | 0.826 | 4.33
12 | TTACCAAGGTGAGCTGAGGTCGTTGGTCCAACTC | 1.55 | 1.34 | -0.436 | 0.439 | -1.02 | 1.67 | -0.467 | 0.63 | -0.5 | 0.00719 | 1.42 | 1.75 | -0.48 | -1.25 | -0.363 | 4.68 | 0.529 | 1.63 | -1.02 | 1.72
13 | CACGAAAGGTCGGTTGAGGTGAGTATACGGATAA | 2.53 | 2.25 | 0.0219 | 1.7 | 0.387 | 3 | 0.823 | 1.36 | 0.246 | 0.906 | 0.197 | 1.19 | 1.19 | 0.977 | 1.22 | 3.42 | 0.224 | 2.96 | 0.255 | 3.18
14 | GCTAACAGGCCATTTGGGTCACTCAATGACGGGC | 0.418 | 0.268 | -0.00824 | 0.389 | -0.169 | 1.73 | 0.912 | 0.349 | -0.624 | -0.263 | 1.61 | 1.82 | -0.246 | -0.627 | 0.24 | 0.795 | 0.0442 | 1.03 | -0.111 | 1.81
